{
  "source": "the supplement of paper PMC8728848",
  "assay_in_all_cases": "glycan array binding signal (z-score within array); higher = stronger binding",
  "conditions_in_all_cases": "glycan notation: IUPAC condensed, linker removed",
  "key": {"[1]": {"target": "Fuc(a1-2)Gal(b1-3)GalNAc(a1-3)[Fuc(a1-2)]Gal(b1-4)GlcNAc", "procedure,_shortened": "(§1)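 The binding signal is a Z-score computed within each array. Data were drawn from 3228 arrays in the Consortium for Functional Glycomics database, restricted to those with a known protein sequence. Scores were averaged over arrays of the same protein sequence at different concentrations or buffers, and over linkers, and negative values can be taken as non-binding.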"}, "[2]": {"target": "Fuc(a1-2)Gal(b1-3)GlcNAc(b1-3)GalNAc", "procedure,_shortened": "as §1"}, "[3]": {"target": "Fuc(a1-2)Gal(b1-3)GlcNAc(b1-3)[Neu5Ac(a2-6)Gal(b1-4)GlcNAc(b1-6)]Gal(b1-4)Glc", "procedure,_shortened": "as §1"}, "[4]": {"target": "Fuc(a1-2)Gal(b1-3)[Fuc(a1-4)]GlcNAc", "procedure,_shortened": "as §1"}, "[5]": {"target": "Fuc(a1-2)Gal(b1-4)GlcNAc(b1-2)Man(a1-3)[Fuc(a1-2)Gal(b1-4)GlcNAc(b1-2)Man(a1-6)]Man(b1-4)GlcNAc(b1-4)[Fuc(a1-6)]GlcNAc", "procedure,_shortened": "as §1"}, "[6]": {"target": "Fuc(a1-2)Gal(b1-4)GlcNAc(b1-2)[Fuc(a1-2)Gal(b1-4)GlcNAc(b1-4)]Man(a1-3)[Fuc(a1-2)Gal(b1-4)GlcNAc(b1-2)Man(a1-6)]Man(b1-4)GlcNAc(b1-4)GlcNAc", "procedure,_shortened": "as §1"}, "[7]": {"target": "Fuc(a1-2)Gal(b1-4)GlcNAc(b1-3)Gal(b1-4)GlcNAc(b1-2)Man(a1-3)[Fuc(a1-2)Gal(b1-4)GlcNAc(b1-3)Gal(b1-4)GlcNAc(b1-2)Man(a1-6)]Man(b1-4)GlcNAc(b1-4)GlcNAc", "procedure,_shortened": "as §1"}, "[8]": {"target": "Fuc(a1-2)Gal(b1-4)GlcNAc6S", "procedure,_shortened": "as §1"}, "[9]": {"target": "Fuc(a1-2)Gal(b1-4)[Fuc(a1-3)]GlcNAc(b1-3)Gal(b1-4)[Fuc(a1-3)]GlcNAc", "procedure,_shortened": "as §1"}, "[10]": {"target": "Fuc(a1-2)Gal(b1-4)[Fuc(a1-3)]GlcNAc(b1-3)Gal(b1-4)[Fuc(a1-3)]GlcNAc(b1-3)Gal(b1-4)[Fuc(a1-3)]GlcNAc", "procedure,_shortened": "as §1"}, "Fuc(a1-2)[Gal(a1-3)]Gal": {"target": "Fuc(a1-2)[Gal(a1-3)]Gal", "procedure,_shortened": "as §1"}, "[11]": {"target": "Fuc(a1-2)[Gal(a1-3)]Gal(b1-3)GlcNAc(b1-6)GalNAc", "procedure,_shortened": "as §1"}, "[12]": {"target": "Fuc(a1-2)[Gal(a1-3)]Gal(b1-4)GlcNAc", "procedure,_shortened": "as §1"}, "[13]": {"target": "Fuc(a1-2)[GalNAc(a1-3)]Gal(b1-3)GlcNAc(b1-6)GalNAc", "procedure,_shortened": "as §1"}, "[14]": {"target": "Fuc(a1-2)[GalNAc(a1-3)]Gal(b1-4)GlcNAc(b1-3)Gal(b1-4)GlcNAc(b1-3)Gal(b1-4)GlcNAc", "procedure,_shortened": "as §1"}, "[15]": {"target": "Fuc(a1-3)[Gal(b1-4)]GlcNAc(b1-3)Gal(b1-4)[Fuc(a1-3)]GlcNAc(b1-3)Gal(b1-4)[Fuc(a1-3)]GlcNAc", "procedure,_shortened": "as §1"}, "[16]": {"target": "Fuc(a1-3)[GalNAc(b1-4)]GlcNAc", "procedure,_shortened": "as §1"}, "Gal(a1-3)Gal": {"target": "Gal(a1-3)Gal", "procedure,_shortened": "as §1"}, "[17]": {"target": "Gal(a1-3)Gal(b1-3)[Fuc(a1-4)]GlcNAc(b1-2)Man(a1-3)[Gal(a1-3)Gal(b1-3)[Fuc(a1-4)]GlcNAc(b1-2)Man(a1-6)]Man(b1-4)GlcNAc(b1-4)GlcNAc", "procedure,_shortened": "as §1"}, "Gal(a1-4)Gal(b1-4)Glc": {"target": "Gal(a1-4)Gal(b1-4)Glc", "procedure,_shortened": "as §1"}, "[18]": {"target": "Gal(a1-4)Gal(b1-4)GlcNAc(b1-3)Gal(b1-4)Glc", "procedure,_shortened": "as §1"}, "Gal(b1-3)Gal(b1-4)GlcNAc": {"target": "Gal(b1-3)Gal(b1-4)GlcNAc", "procedure,_shortened": "as §1"}, "[19]": {"target": "Gal(b1-3)GalNAc(a1-3)[Fuc(a1-2)]Gal(b1-4)Glc", "procedure,_shortened": "as §1"}, "[20]": {"target": "Gal(b1-3)GlcNAc(b1-2)Man(a1-3)[Gal(b1-3)GlcNAc(b1-2)Man(a1-6)]Man(b1-4)GlcNAc(b1-4)[Fuc(a1-6)]GlcNAc", "procedure,_shortened": "as §1"}, "[21]": {"target": "Gal(b1-3)GlcNAc(b1-2)Man(a1-3)[GlcNAc(b1-4)][Gal(b1-3)GlcNAc(b1-2)Man(a1-6)]Man(b1-4)GlcNAc(b1-4)GlcNAc", "procedure,_shortened": "as §1"}, "Gal(b1-4)GlcNAc(b1-2)Man": {"target": "Gal(b1-4)GlcNAc(b1-2)Man", "procedure,_shortened": "as §1"}, "[22]": {"target": "Gal(b1-4)GlcNAc(b1-2)Man(a1-3)[GlcNAc(b1-2)Man(a1-6)]Man(b1-4)GlcNAc(b1-4)GlcNAc", "procedure,_shortened": "as §1"}, "[23]": {"target": "Gal(b1-4)GlcNAc(b1-3)Gal(b1-3)GalNAc", "procedure,_shortened": "as §1"}, "Gal3S6S(b1-4)GlcNAc": {"target": "Gal3S6S(b1-4)GlcNAc", "procedure,_shortened": "as §1"}, "[24]": {"target": "GalNAc(b1-4)GlcNAc(b1-3)GalNAc(b1-4)GlcNAc", "procedure,_shortened": "as §1"}},
  "note": "Many of the other results were omitted from the sample, so the strongest signals are more common in it than they were.",
  "data": [
    {"binder": "LecB PA14 (Pseudomonas aeruginosa) (protein) MATQGVFTLPANTQFGVTAFANSAGTQTVNVQVNNETVATFTGQSTNNAIIGSKVLNSGGGGKVQILVSVNGRSSDLVSAQVILANELNFALVGSEDSTDNDYNDAVVVINWPLG", "values": [
      {"measurement": "glycan array binding signal (z-score)", "setting": "[1]", "result": 0.586},
      {"measurement": "glycan array binding signal (z-score)", "setting": "[2]", "result": 0.422},
      {"measurement": "glycan array binding signal (z-score)", "setting": "[3]", "result": 0.308},
      {"measurement": "glycan array binding signal (z-score)", "setting": "[4]", "result": 2.93},
      {"measurement": "glycan array binding signal (z-score)", "setting": "[5]", "result": 2.75},
      {"measurement": "glycan array binding signal (z-score)", "setting": "[6]", "result": 4.68},
      {"measurement": "glycan array binding signal (z-score)", "setting": "[7]", "result": 7.45},
      {"measurement": "glycan array binding signal (z-score)", "setting": "[8]", "result": -0.469},
      {"measurement": "glycan array binding signal (z-score)", "setting": "[9]", "result": 10.2},
      {"measurement": "glycan array binding signal (z-score)", "setting": "[10]", "result": 7.29},
      {"measurement": "glycan array binding signal (z-score)", "setting": "Fuc(a1-2)[Gal(a1-3)]Gal", "result": -0.002},
      {"measurement": "glycan array binding signal (z-score)", "setting": "[11]", "result": -0.543},
      {"measurement": "glycan array binding signal (z-score)", "setting": "[12]", "result": -0.7},
      {"measurement": "glycan array binding signal (z-score)", "setting": "[13]", "result": -0.191},
      {"measurement": "glycan array binding signal (z-score)", "setting": "[14]", "result": -0.182},
      {"measurement": "glycan array binding signal (z-score)", "setting": "[15]", "result": 4.17},
      {"measurement": "glycan array binding signal (z-score)", "setting": "[16]", "result": 5.42},
      {"measurement": "glycan array binding signal (z-score)", "setting": "Gal(a1-3)Gal", "result": -0.72},
      {"measurement": "glycan array binding signal (z-score)", "setting": "[17]", "result": 2.54},
      {"measurement": "glycan array binding signal (z-score)", "setting": "Gal(a1-4)Gal(b1-4)Glc", "result": -0.633},
      {"measurement": "glycan array binding signal (z-score)", "setting": "[18]", "result": 0.061},
      {"measurement": "glycan array binding signal (z-score)", "setting": "Gal(b1-3)Gal(b1-4)GlcNAc", "result": -0.517},
      {"measurement": "glycan array binding signal (z-score)", "setting": "[19]", "result": -0.227},
      {"measurement": "glycan array binding signal (z-score)", "setting": "[20]", "result": 0.647},
      {"measurement": "glycan array binding signal (z-score)", "setting": "[21]", "result": 0.447},
      {"measurement": "glycan array binding signal (z-score)", "setting": "Gal(b1-4)GlcNAc(b1-2)Man", "result": -0.837},
      {"measurement": "glycan array binding signal (z-score)", "setting": "[22]", "result": 0.016},
      {"measurement": "glycan array binding signal (z-score)", "setting": "[23]", "result": -0.179},
      {"measurement": "glycan array binding signal (z-score)", "setting": "Gal3S6S(b1-4)GlcNAc", "result": -0.745},
      {"measurement": "glycan array binding signal (z-score)", "setting": "[24]", "result": -0.272}
    ]}
  ]
}
